Compound activity deposited in PubChem BioAssay by several laboratories.
HSF1 activator: increases HSF-1 driven luciferase reporter signal. NIH3T3-HGL HSF-1 luciferase reporter, MG132, 8 h; 100% = twice DMSO control signal. activation, % at 9 µM. 300,000 tested, 1.7% active. AID 504408;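 active = mean replicate activation of at least 50% with a set share of replicates each reaching 50%; inconclusive = only one of those two conditions met; inactive = mean below 50% and too few replicates reaching it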;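 note: 0% = median of the neutral control wells and 100% = twice that signal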
LMP1 NFkB inh: Epstein-Barr LMP1 NF-kappaB reporter inhibition | LMP1-induced NF-kappaB luciferase reporter cells, luminescence | inhibition, % at 12.5 µM | 350,000 tested, 0.69% active; in the data active = inhibition above about 41%; inconclusive = no clear call, values can overlap the other calls;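 note: 0% = neutral control wells and 100% = reference inhibitor control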
HSF1 inhib: HSF1 inhibition | 300,000 tested, 0.77% active | AID 2098 | NIH3T3-HGL HSE-luciferase, MG132-induced, luminescence 8 h; stronger effect = lower value | activity change, negative = inhibition, % at 7.5 µM (by protocol);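 active = more than half of replicate wells show activity change below -50%, luminescence cut by over half; inconclusive = some wells, but at most half, below -50%; inactive = no replicate well below -50%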;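 note: luciferase reports HSF-1 transcriptional activity via heat shock element; 0% = median of DMSO wells and -100% = zero luminescence signal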
TROY NFkB inh: inhibitors of TROY-dependent NF-kB signaling | Q293 LMP1-TROYcd NF-kB luciferase reporter, 4 h | inhibition, % at 10 µM | 360,000 tested, 0.98% active;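 active = compounds whose plate-normalised and pattern-corrected inhibition of the luciferase reporter signal at the single screening dose is 50% or more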
LGR2 antag: inhibitors of bursicon-induced Drosophila LGR2 receptor cAMP signaling; 380,000 tested, 0.35% active; inhibition, % at 9.99 µM; HEK293 LGR2, CRE-luciferase, bursicon-stimulated, 4 h;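 active = drop in luminescence signal, shown as inhibition above about 50% in the replicate tests, limit read from the data, passing the limit was not always enough; inconclusive = probably only some replicates passing the limit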;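 note: agonist challenge used bursicon conditioned medium at about half maximal strength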
TWEAK Fn14 block: TWEAK-Fn14 signaling inhibition. TWEAK-stimulated Fn14 reporter cells, luciferase luminescence, 8 h. inhibition, % at 10 µM. 360,000 tested, 2% active; in the data active = inhibition above about 50%
Active calls of the source: *. An excerpt weighted towards active compounds, which were near 3.6% of everything screened.

CNc1nc(NCc2ccccc2)c2sccc2n1 was read as TROY NFkB inh 9, LGR2 antag -10 and TWEAK Fn14 block -53.
`NC(=S)NN=Cc1nccc2c(N)cccc12` gave LMP1 NFkB inh 76*, TROY NFkB inh -3, LGR2 antag 22 and TWEAK Fn14 block 12.
For CCCCOC(=O)C1=C(C)N(C)C(=O)NC1c1cc2c(cc1Br)OCO2 (stereo unspecified) the results were LMP1 NFkB inh -9, TROY NFkB inh -9, LGR2 antag -1 and TWEAK Fn14 block 9.
Screening Cc1ccc2nc(/C(C#N)=C/c3cn[nH]c3-c3ccc(F)cc3)[nH]c2c1 returned HSF1 activator 0, LMP1 NFkB inh 13, HSF1 inhib -4, TROY NFkB inh 16 and TWEAK Fn14 block 59*.
For CN(C)C(=O)c1ccc(-c2ccc3c(c2)[C@@H]2[C@@H](CCN2C(=O)c2ccc4c(c2)OCO4)[C@@H](CO)N3)cc1 the results were LGR2 antag 0.
Screening CCN(CC)Cc1cc(C(C)(C)C)cc(N2CCOCC2)c1O returned LMP1 NFkB inh 4, TROY NFkB inh -8, LGR2 antag -11 and TWEAK Fn14 block -19.
For Cc1ccc(S(=O)(=O)c2nc(Nc3ccccc3)sc2Cl)cc1 the results were HSF1 activator 20, LMP1 NFkB inh -4, HSF1 inhib 1, TROY NFkB inh 54*, LGR2 antag -2 and TWEAK Fn14 block 46.
`CCCOc1ccc(N)cc1N` gave HSF1 activator 13, LMP1 NFkB inh 54*, HSF1 inhib 2, TROY NFkB inh 3 and TWEAK Fn14 block -18.
O=C(/C(=C/O)N=Nc1ccccc1Cl)c1ccccc1 was read as HSF1 activator 8, LMP1 NFkB inh 16, HSF1 inhib -3, TROY NFkB inh 52*, LGR2 antag -13 and TWEAK Fn14 block 58*.
For CCN1C(=O)[C@@H]2[C@@H](c3ccc(-c4ccc(Cl)c(Cl)c4)cc3)N3CCC[C@@]3(C(=O)OC)[C@@H]2C1=O the results were LMP1 NFkB inh 75*, TROY NFkB inh 14, LGR2 antag 4 and TWEAK Fn14 block -17.
Cc1ccc2nc(-c3ccc(NC(=S)NC4CC(C)(C)NC(C)(C)C4)cc3)sc2c1 was read as HSF1 activator 7, LMP1 NFkB inh -78, HSF1 inhib 9, TROY NFkB inh -5, LGR2 antag 62* and TWEAK Fn14 block 27.
`Cc1ccc(NC(=O)COC(=O)/C=C/c2ccc(Br)o2)cc1S(=O)(=O)N(C)C` gave HSF1 activator 81*, LMP1 NFkB inh -3, HSF1 inhib 56, TROY NFkB inh -1 and TWEAK Fn14 block -9.
Screening COc1ccc(C(=O)N=c2nc3ccccn3s2)cc1 returned HSF1 activator 21, LMP1 NFkB inh 64*, HSF1 inhib -2, TROY NFkB inh 79* and TWEAK Fn14 block 97*.
O=C(C[C@@H]1C[C@@H]2c3cc(NC(=O)c4cccnc4)ccc3O[C@@H]2[C@@H](CO)O1)NCc1ccncc1 was read as LGR2 antag -8.
Screening COc1cccc(C2c3c(oc4ccccc4c3=O)C(=O)N2Cc2ccco2)c1 (stereo unspecified) returned HSF1 activator 59*, LMP1 NFkB inh 2, HSF1 inhib 22, TROY NFkB inh 13, LGR2 antag 1 and TWEAK Fn14 block -12.
Screening Cc1ccc(/C=C/C(=O)c2ccc([N+](=O)[O-])o2)cc1 returned HSF1 activator 29, HSF1 inhib 32 and LGR2 antag 16.
For Fc1cccc(Cc2c(-c3ccco3)nc3ccc(Cl)cn23)c1 the results were TROY NFkB inh -4 and TWEAK Fn14 block 54*.
`O=C(C[C@@H]1C=C[C@@H](NC(=O)Cc2cccnc2)[C@@H](CO)O1)Nc1ccc(-c2ccccc2)cc1` gave LGR2 antag 8.
For c1ccc(CN2CCN(c3ncccn3)CC2)cc1 the results were HSF1 activator 4, LMP1 NFkB inh 2, HSF1 inhib -7, TROY NFkB inh 2, LGR2 antag -5 and TWEAK Fn14 block 8.
Screening CCC(=O)N1CCc2cc(S(=O)(=O)NCCC(=O)Nc3ccccc3C)ccc21 returned HSF1 activator -72, LMP1 NFkB inh -1, HSF1 inhib -65*, TROY NFkB inh 8 and TWEAK Fn14 block 0.
Screening COc1ccc2nc(NC(=O)CSc3nnc(C)s3)sc2c1 returned HSF1 activator -7, LMP1 NFkB inh -17, HSF1 inhib 14, TROY NFkB inh -49, LGR2 antag -29 and TWEAK Fn14 block 3.
`CCOC(=O)N1c2ccccc2C=CC1OCC` (stereo unspecified) gave HSF1 activator -11 and HSF1 inhib 0.
O=C(CN1C(=O)c2ccccc2C1=O)NCCc1c[nH]c2ccc(Cl)cc12 was read as HSF1 activator 11, LMP1 NFkB inh 4, HSF1 inhib 7, TROY NFkB inh -5, LGR2 antag 1 and TWEAK Fn14 block 3.
`COc1ccc(NC(=O)c2ccccn2)cc1OC` gave LMP1 NFkB inh 3, TROY NFkB inh -73, LGR2 antag 18 and TWEAK Fn14 block -6.
For CCOc1ccc(C(=O)/C=C/c2ccc(OC)c(OC)c2)cc1 the results were HSF1 activator 26, LMP1 NFkB inh 10, HSF1 inhib 9, TROY NFkB inh 3, LGR2 antag 10 and TWEAK Fn14 block 17.
For CCOC(=O)c1nn(-c2ccc(F)cc2)cc1O the results were HSF1 activator 3, LMP1 NFkB inh 2, HSF1 inhib -6, TROY NFkB inh -27, LGR2 antag -31 and TWEAK Fn14 block 37.
Screening CCOc1ccc(OCc2ccc(C(=O)N3CCCCC3)o2)cc1 returned HSF1 activator -3, LMP1 NFkB inh -3, HSF1 inhib 3, TROY NFkB inh -1, LGR2 antag -27 and TWEAK Fn14 block -12.
`c1ccc(COc2ccc(CN3CCN(c4ccccn4)CC3)cc2)cc1` gave HSF1 activator 9, LMP1 NFkB inh -23, HSF1 inhib -4, TROY NFkB inh 57* and TWEAK Fn14 block 15.
Screening CCOC(=O)c1c(C)[nH]c(C(=O)CSc2ccccc2)c1C returned HSF1 activator 59*, LMP1 NFkB inh -19, HSF1 inhib 27, TROY NFkB inh 38 and TWEAK Fn14 block 67*.
For O=C(Nc1ccc(S(=O)(=O)N2CCCCC2)cc1)c1ccc(CN2CCOCC2)cc1 the results were HSF1 activator -1, LMP1 NFkB inh 5, HSF1 inhib -6, TROY NFkB inh 53* and TWEAK Fn14 block 68*.
